Data published in PubChem BioAssay.
Active and inactive are the calls of the source.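 The calls were made as follows, unless noted: active = inhibition at or above 50% at 10 µM; inactive = inhibition below 50%.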

Columns and labels:
[1] = inhibitors of TNFa-induced NFkB p65 translocation, primary screen, imaging, HUVEC, MLSMR starter and 10KST1 sets (AID 438;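 active = inhibition above 20% together with a positive visual image hit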;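 also: compound added about 3h40 before a 20 min TNFalpha stimulation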;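 as to inhibition: signal is the nuclear over cytoplasmic p65 intensity ratio per well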); conditions: HUVEC TNFa-induced p65 nuclear translocation; cell count: measured here: nuclei count (cytotoxicity indicator), at 2.08 µM; inhibition: at 2 µM, stronger effect = higher value, 0% TNFa-plus-vehicle, 100% no-TNFa wells
[2] = inhibitors of mutant huntingtin aggregation, primary screen, imaging, exon1htt(103Q)mCFP cells, high-content imaging (AID 483;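 active = visual image review flags a hit and inhibition of aggregation exceeds 20%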;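 also: compound exposure lasted 3 days before fixation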;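 as to nuclei count: percent of the per-plate median nuclei count of sample wells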); conditions: exon1htt(103Q)mCFP cell line, aggregate imaging, at 2 µM; inhibition of aggregation: stronger effect = higher value; nuclei count: measured here: cell count, toxicity
[3] = inhibitors of E-selectin induction by TNFa, primary screen, imaging, HUVEC, immunofluorescence, MLSMR starter and 10KST1 sets (AID 487;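 active = visually confirmed hit in the image check and inhibition above 20%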;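 as to inhibition: signal is fraction of cell area covered by stained E-selectin grains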;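 as to nuclei count: 100% = median nuclei count of all wells on the same plate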); conditions: HUVEC TNFalpha-induced E-selectin immunofluorescence imaging, at 2 µM; inhibition: stronger effect = higher value; nuclei count: measured here: cell number, toxicity
[4] = target: Voltage-gated potassium channel subunit beta-2 (Rattus norvegicus) (UniProt P62483); experiment: KvBeta enzyme negative modulators, primary screen, biochemical, NADPH fluorescence (AID 622;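 active = fluorescence slope higher than the sample average by over 3 SD, cut at about -0.22 in these data, passing the limit was not always enough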;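 also: slope of raw intensity against log time taken from 70 to 1610 s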); conditions: recombinant KvBeta, 4-cyanobenzaldehyde reduction, at 10 µM, stronger effect = higher value
Voltage-gated potassium channel subunit beta-2 (Rattus norvegicus), sequence (P62483 whole entry, looked up): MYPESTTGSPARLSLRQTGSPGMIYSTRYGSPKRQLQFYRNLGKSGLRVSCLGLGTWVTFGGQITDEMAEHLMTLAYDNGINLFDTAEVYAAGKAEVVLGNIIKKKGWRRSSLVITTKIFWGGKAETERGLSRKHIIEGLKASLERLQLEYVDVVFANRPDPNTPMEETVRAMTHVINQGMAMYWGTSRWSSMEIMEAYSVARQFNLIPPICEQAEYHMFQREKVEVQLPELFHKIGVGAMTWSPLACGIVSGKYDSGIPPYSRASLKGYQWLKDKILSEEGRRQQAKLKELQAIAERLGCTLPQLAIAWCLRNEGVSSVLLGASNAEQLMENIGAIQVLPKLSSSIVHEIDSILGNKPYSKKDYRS

[5] = target: Voltage-gated potassium channel subunit beta-2 (Rattus norvegicus) (UniProt P62483); experiment: KvBeta positive modulators, primary screen, biochemical, NADPH fluorescence (AID 623;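 active = NADPH fluorescence slope more negative than the mean of all samples by about 3 SD, 99.7% confidence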;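 also: fluorescence intensity change per second fitted from 20 to 320 s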); conditions: Recombinant KvBeta, NADPH fluorescence decrease slope, 10 min; at 10 µM; stronger effect = lower value
[6] = target: Alpha-2C adrenergic receptor (Homo sapiens) (UniProt P18825); experiment: modulators of alpha2C/GIRK thallium flux, primary screen, cell-based, HEK293 alpha2C/GIRK1/2 (AID 624;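 active = fluorescence slope after compound addition differing from the mean of all screened samples at 99.7% confidence, in either direction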;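 also: slope of fluorescence ratio to pre-addition baseline per second over 15 to 24 s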); conditions: thallium flux BTC fluorescence, at 10 µM, actives lie on both sides
Alpha-2C adrenergic receptor (Homo sapiens), sequence (P18825 whole entry, looked up): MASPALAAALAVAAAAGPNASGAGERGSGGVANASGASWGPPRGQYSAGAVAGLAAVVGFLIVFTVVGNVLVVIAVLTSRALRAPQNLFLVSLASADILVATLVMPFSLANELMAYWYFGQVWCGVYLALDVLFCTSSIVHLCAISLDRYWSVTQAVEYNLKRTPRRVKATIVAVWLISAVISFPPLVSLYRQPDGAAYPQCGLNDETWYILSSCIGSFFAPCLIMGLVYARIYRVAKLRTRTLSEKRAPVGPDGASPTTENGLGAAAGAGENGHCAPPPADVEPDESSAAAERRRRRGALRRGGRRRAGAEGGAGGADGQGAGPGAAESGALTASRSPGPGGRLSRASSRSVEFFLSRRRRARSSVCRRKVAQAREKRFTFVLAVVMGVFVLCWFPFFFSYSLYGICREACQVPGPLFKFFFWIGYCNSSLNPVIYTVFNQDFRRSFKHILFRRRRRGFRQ

[7] = inhibitors of Sendai virus-induced IRF3 signaling, primary screen, TLR/RLR signaling modifier project, cell-based, Sendai virus stimulus, luciferase, 10K MLSCN set (AID 602276); conditions: HEK293 RL24 IRF3 luciferase reporter, at 10 µM, stronger effect = higher value;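 also: firefly luciferase from ISG56 promoter only with Renilla not read in this screen; 0% = Sendai virus plus DMSO and 100% = medium plus DMSO without virus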
[8] = inhibitors of poly I:C-induced TLR3 signaling, primary screen, cell-based, poly I:C stimulus, luciferase, 10K MLSCN set (AID 602277;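 active = inhibition of the reporter signal at or above 50%; inactive = inhibition below 50%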); conditions: HEK293-TLR3 RL24 IRF3 luciferase reporter, at 10 µM, stronger effect = higher value

Row | SMILES | cell count [1] | inhibition [1] | inhibition of aggregation [2] | nuclei count [2] | inhibition [3] | nuclei count [3] | fluorescence slope [4] | NADPH fluorescence slope [5] | slope [6] | inhibition [7] | inhibition [8]
1 | Cc1cc(C(=O)Nc2c(F)cc(F)cc2Br)no1 | 338 | -3.2% (inactive) | 25.8% (inactive) | 94.4% | -143% (inactive) | 103% | -0.58 (inactive) | 1.4e-05 (inactive) | 0.0051 (inactive) | 3.46% (inactive) | -12% (inactive)
2 | COCCNC(=O)c1ccc(CS(=O)(=O)c2c(Cl)cccc2Cl)o1 | 462 | -6.8% (inactive) | 22.9% (inactive) | 103% | -46.3% (inactive) | 112% | -0.428 (inactive) | 2.4e-05 (inactive) | 0.00478 (inactive) | -1.52% (inactive) | 24.5% (inactive)
3 | CCN(CC)Cc1nc2c(c(=O)[nH]1)C1(CCCCC1)Cc1ccccc1-2 | 443 | 9.9% (inactive) | -2.4% (inactive) | 89.3% | -17% (inactive) | 101% | -0.589 (inactive) | -5.5e-05 (inactive) | 0.00352 (inactive) | 10% (inactive) | 10.5% (inactive)
4 | COc1ccc(-c2nnn(CCc3nn[nH]n3)n2)cc1OC | 419 | -7.7% (inactive) | 1.4% (inactive) | 70.5% | -9.7% (inactive) | 112% | -0.561 (inactive) | -2.6e-05 (inactive) | 0.00328 (inactive) | 8.58% (inactive) | -8.87% (inactive)
5 | O=C(NCc1ccco1)C1CCN(c2ccc(N3CCOCC3)nn2)CC1 | 633 | 1.6% (inactive) | 4.1% (inactive) | 92.4% | -70.8% (inactive) | 110% | -0.387 (inactive) | 8e-06 (inactive) | 0.00458 (inactive) | -14.1% (inactive) | -20.9% (inactive)
6 | Cc1ccc2c(c1)CCCN2C(=O)C1CCCO1 (stereo not drawn) | 354 | -6.4% (inactive) | 7.6% (inactive) | 95% | -84.4% (inactive) | 86.9% | -0.417 (inactive) | -4e-05 (inactive) | 0.00423 (inactive) | 10.7% (inactive) | 17.6% (inactive)
7 | O=C(Nc1cccc(F)c1)c1cccc(S(=O)(=O)N2CCOCC2)c1 | 566 | 3% (inactive) | -14% (inactive) | 94.3% | -38.9% (inactive) | 92.1% | -0.504 (inactive) | -5.2e-05 (inactive) | 0.00763 (inactive) | 10.5% (inactive) | 98.3% (active)
8 | Cc1ccc(CNC(=O)C2CCN(S(=O)(=O)c3cccs3)CC2)o1 | 296 | -3.4% (inactive) | 11.2% (inactive) | 76.7% | -23.9% (inactive) | 103% | -0.617 (inactive) | -3.4e-05 (inactive) | 0.00605 (inactive) | 7.81% (inactive) | 5.31% (inactive)
9 | N#CC1=C(N)N(c2ccccc2)C(c2ccco2)C1(C#N)C#N (stereo not drawn) | 322 | 2% (inactive) | -3.9% (inactive) | 103% | 3.9% (inactive) | 107% | -0.427 (inactive) | -1.7e-05 (inactive) | 0.00559 (inactive) | 1.35% (inactive) | 9.78% (inactive)
10 | COCCn1c(C)c(C(=O)O)sc1=S | 279 | 3.8% (inactive) | 8.1% (inactive) | 86.9% | -4.7% (inactive) | 104% | -0.416 (inactive) | 5e-06 (inactive) | 0.00261 (inactive) | 9.55% (inactive) | -6.08% (inactive)
11 | Cc1ccc2cc(CN(CC3CCCO3)S(=O)(=O)c3ccc4c(c3)OCCO4)c(=O)[nH]c2c1C (stereo not drawn) | 478 | 2.4% (inactive) | 8.6% (inactive) | 110% | -42.1% (inactive) | 135% | -0.391 (inactive) | -8.2e-06 (inactive) | 0.00544 (inactive) | 3.97% (inactive) | -19.6% (inactive)
12 | CCc1nnc(NC(=O)CSc2nnc(-c3ccoc3C)n2CC(C)C)s1 | 714 | 3.2% (inactive) | -3.8% (inactive) | 110% | 15.4% (inactive) | 91% | -0.367 (inactive) | 4.9e-06 (inactive) | 0.0051 (inactive) | 16.7% (inactive) | 15.3% (inactive)
13 | COc1ccccc1CC(NC(C)=O)C(=O)NC1CCN(c2nnnn2-c2ccccc2)CC1 (stereo not drawn) | 761 | -5.5% (inactive) | -29.5% (inactive) | 63.6% | -19.7% (inactive) | 117% | -0.624 (inactive) | 1.1e-06 (inactive) | 0.00623 (inactive) | -1.4% (inactive) | 16.9% (inactive)
14 | CCn1cc(C2=NOC(C(=O)Nc3c(C)nn(Cc4ccc(F)cc4)c3C)C2)c(C)n1 (stereo not drawn) | 766 | -12.2% (inactive) | -18.1% (inactive) | 105% | -34.2% (inactive) | 94.7% | -0.581 (inactive) | -2.9e-05 (inactive) | 0.00617 (inactive) | 12.3% (inactive) | 11.4% (inactive)
15 | COc1cc(N=c2ssnc2Cl)cc(OC)c1 | 148 | -7.4% (inactive) | 0.8% (inactive) | 74.7% | 4.2% (inactive) | 82.2% | -0.557 (inactive) | -8.9e-05 (inactive) | 0.0056 (inactive) | -6.83% (inactive) | 8.97% (inactive)
16 | OC1(c2cccc(C(F)(F)F)c2)CCNCC1 | 370 | 1.4% (inactive) | -1.7% (inactive) | 106% | -19% (inactive) | 118% | -0.281 (inactive) | 2.4e-05 (inactive) | 0.007 (inactive) | 18.9% (inactive) | 22.1% (inactive)
17 | CC1(C)Cc2c(sc3c2c(=N)n(Cc2ccco2)c(=O)n3Cc2ccccc2)CO1 | 790 | -10.7% (inactive) | 12% (inactive) | 101% | -27.8% (inactive) | 112% | -0.587 (inactive) | 2.3e-06 (inactive) | 0.0065 (inactive) | 13.1% (inactive) | 23.7% (inactive)
18 | CCSc1nnc(N2C(=O)CC(c3ccsc3)C3=C2CC(C)(C)CC3=O)s1 (stereo not drawn) | 558 | 0% (inactive) | 4.8% (inactive) | 109% | -46.6% (inactive) | 115% | -0.55 (inactive) | -4.6e-05 (inactive) | 0.00599 (inactive) | 11.7% (inactive) | 35.7% (inactive)
19 | CCn1c(C(Cc2ccccc2)NC(=O)COC)nc2ccccc21 (stereo not drawn) | 471 | 13.9% (inactive) | 5.5% (inactive) | 124% | 14.1% (inactive) | 110% | -0.536 (inactive) | -6.3e-05 (inactive) | 0.00652 (inactive) | 11% (inactive) | 31.9% (inactive)
20 | CC(NC(=O)c1ccc2c(c1)OCO2)C(c1cccs1)N1CCOCC1 (stereo not drawn) | 462 | -6.6% (inactive) | 17.3% (inactive) | 113% | -29.4% (inactive) | 115% | -0.618 (inactive) | 2.3e-05 (inactive) | 0.00632 (inactive) | 12.6% (inactive) | 15.4% (inactive)
21 | Cc1ccc(C)c(N2CCN(Cc3nnnn3C3CCCCC3)CC2)c1 | 458 | -4.4% (inactive) | -7.6% (inactive) | 123% | -49.3% (inactive) | 112% | -0.626 (inactive) | -2.5e-05 (inactive) | 0.00597 (inactive) | 11.6% (inactive) | 34.8% (inactive)
22 | CCN(CC(=O)O)S(=O)(=O)c1cc(Cl)ccc1Cl | 353 | 5.6% (inactive) | 10.8% (inactive) | 97.3% | -33.4% (inactive) | 75.2% | -0.416 (inactive) | -2.7e-05 (inactive) | 0.00473 (inactive) | -0.0466% (inactive) | -0.284% (inactive)
23 | CN(Cc1cccs1)CC(O)COCc1ccco1 (stereo not drawn) | 407 | 6% (inactive) | -40.7% (inactive) | 116% | -28.9% (inactive) | 113% | -0.591 (inactive) | -4.7e-05 (inactive) | 0.00778 (inactive) | 11.5% (inactive) | 23.9% (inactive)
24 | COc1cc2c(cc1OC)CN(C(=O)CSc1nnc3scc(-c4ccccc4)n13)CC2 | 548 | -0.3% (inactive) | 12.8% (inactive) | 98.2% | -28.8% (inactive) | 109% | -0.515 (inactive) | -2.7e-05 (inactive) | 0.00728 (inactive) | 1.32% (inactive) | 16.8% (inactive)
25 | CC(C)N(Cc1nc(-c2ccccc2)no1)C(=O)CCCN1C(=O)c2ccccc2C1=O | 475 | -9.3% (inactive) | -7.3% (inactive) | 112% | -78.3% (inactive) | 158% | -0.53 (inactive) | -8.9e-06 (inactive) | 0.00616 (inactive) | 4.76% (inactive) | 3.27% (inactive)
26 | CC1Cc2ccccc2N1C(=O)COC(=O)Cn1nnc(-c2ccccc2)n1 (stereo not drawn) | 543 | -9% (inactive) | -4.6% (inactive) | 96.1% | -39.7% (inactive) | 123% | -0.583 (inactive) | -4e-05 (inactive) | 0.00555 (inactive) | 11% (inactive) | 34.2% (inactive)
27 | CC(=O)Nc1ccc(S(=O)(=O)N(C2=NCC(C)S2)c2ccccc2)cc1 (stereo not drawn) | 594 | 5.4% (inactive) | -4.5% (inactive) | 95.5% | -9.1% (inactive) | 109% | -0.496 (inactive) | -1.6e-05 (inactive) | 0.00617 (inactive) | 11.6% (inactive) | 11.1% (inactive)
28 | CC(C)OC(=O)CSc1nnc(-c2ccco2)n1N | 618 | 0% (inactive) | 7.4% (inactive) | 93.2% | -1% (inactive) | 97.5% | -0.422 (inactive) | -2.8e-05 (inactive) | 0.00405 (inactive) | 0.828% (inactive) | 17% (inactive)
